Bioassay records as filed in PubChem.
Gal4-VP16 FLuc: inhibits Gal4-VP16 luciferase reporter, ROR gamma counter-screen; Drosophila S2 Gal4-VP16 UAS-luciferase, luminescence, 20 h; Potency, µM (doses to about 53.6 µM), for inactives: at the top dose activity, negative = inhibition, usual class: inhibitors; 310,000 compounds, 3.5% hits; AID 2546;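 further: Gal4-VP16 expression switched on by copper sulfate through the metallothionein promoter; nearly all actives have a fitted effect of over 50% in size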
KinaseGlo FLuc: Kinase-Glo luciferase inhibition (counter-screen). Q27757. Kinase-Glo luciferase, ATP luminescence, 8 min. Potency, µM (doses to about 38.3 µM), for inactives: at the top dose activity change, negative = inhibition, hits mostly inhibitors. 200,000 compounds, 0.28% hits; further: nearly all actives have a fitted effect of over 60% in size
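Light output from Kinase-Glo luciferase with luciferin and 10 uM ATP in 50 mM imidazole pH 7.2, KCl, MgCl2, Tween 20, BSA; compound pin-delivered, 8-min ambient incubation, then luminescence read.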
RORg inh: ROR gamma (mouse) transcription inhibition. Drosophila S2 Gal4-RORgamma UAS-luciferase reporter, 20 h. 310,000 compounds, 5.4% hits. P51450. AID 2551. Potency, µM (titrated, usually from 53.6 µM), without a hit: at the top dose activity change, negative = inhibition, actives largely listed as inhibitors; further: nearly all actives have a fitted effect of over 60% in size
Target sequence (P51450 whole entry, looked up, the tested form may be a part): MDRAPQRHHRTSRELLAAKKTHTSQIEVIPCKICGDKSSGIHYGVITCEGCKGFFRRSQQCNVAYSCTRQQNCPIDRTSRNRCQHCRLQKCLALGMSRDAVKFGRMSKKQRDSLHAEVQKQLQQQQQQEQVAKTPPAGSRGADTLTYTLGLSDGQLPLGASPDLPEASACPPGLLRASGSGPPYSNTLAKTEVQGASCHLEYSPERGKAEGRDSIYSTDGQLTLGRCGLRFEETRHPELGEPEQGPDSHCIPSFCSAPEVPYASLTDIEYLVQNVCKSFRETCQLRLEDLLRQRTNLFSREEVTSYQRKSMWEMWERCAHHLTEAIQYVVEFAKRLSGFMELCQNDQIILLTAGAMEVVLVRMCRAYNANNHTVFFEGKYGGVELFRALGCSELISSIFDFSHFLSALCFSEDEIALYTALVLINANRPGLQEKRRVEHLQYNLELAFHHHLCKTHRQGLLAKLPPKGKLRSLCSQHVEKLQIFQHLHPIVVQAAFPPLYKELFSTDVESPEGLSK
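Drosophila Schneider cells stably carrying a metallothionein-driven Gal4 DBD–ROR gamma fusion and a UAS-Photinus luciferase reporter were exposed to compound for 1 hr, then induced with copper sulfate (700 uM final) for 20 hr at ambient temperature before luminescence reading.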
* = called active by the depositor; ? = inconclusive; nt = no result shown; [ ] = remark or other dose. An excerpt weighted towards active compounds, which were near 6.2% of everything screened. The call rests on the fitted dose curve; in most records, active means well fitted curve in the direction sought with a large enough effect; inconclusive means small, poorly fitted or top-dose-only effect, or another doubt; inactive means no such curve, though single readings can be large; an effect the other way counts as inactive or inconclusive. On the % scale 0 is the no-effect control and ±100 the full control effect; potency means the concentration at half of the fitted maximal effect.

SMILES	Gal4-VP16 FLuc	KinaseGlo FLuc	RORg inh
COC(=O)c1sc2ccccc2c1NC(=O)c1ccc(S(=O)(=O)N2CC(C)CC(C)C2)cc1 (stereo unspecified)	-1%	0%	-1%
COCCN(C(=O)COC(=O)C1(C)CC1(Cl)Cl)c1c(N)n(Cc2ccccc2)c(=O)[nH]c1=O (stereo unspecified)	-10%	nt	-3%
COc1ccc(C)cc1N(C(=O)c1snc(C(N)=O)c1N)C(C(=O)NC1CCCCC1)c1ccc(C)o1 (stereo unspecified)	25%	nt	18%
O=C(NC(=S)N1CCN(c2ccccc2)CC1)c1c(F)cccc1F	1.4µM*	nt	0.71µM*
Cc1ccc(C2CC2c2n[nH]c(=S)n2-c2ccc(Cl)cc2)cc1 (stereo unspecified)	10µM*	1%	2.8µM*
O=C1NC[C@@H](Cc2cccc3ccccc23)N(CC2(c3ccccc3)CC2)C1=O	-11%	nt	2%
S=C(NC1CCCCC1)N1CCN(C2CCCCC2)CC1	0%	-1%	2%
C/C(=N\N1C(=O)c2ccccc2NC1c1ccccc1)c1ccccc1O (stereo unspecified)	2.8µM*	-2%	0.56µM*
COc1ccc(/C=C/c2c(-c3ccc(OC)cc3)oc3ccc(-c4ccc(OC)cc4)cc23)cc1	-6%	nt	-1%
CCCCN(CC)c1nc(C)nc2c1c(C)c(C)n2-c1c(C)cc(C)cc1C	?	nt	2.2µM*
CCOC(=O)C1=C(C)N(C)C(=S)NC1c1c(OCC)ccc2ccccc12 (stereo unspecified)	18µM*	-5%	2.8µM*
Cc1cnc(NC(=O)c2ccc(OCC3CCCO3)cc2)s1 (stereo unspecified)	?	-5%	7.9µM*
Fc1ccc(-c2cc(C(F)(F)C(F)F)[nH]n2)cc1	13µM*	nt	2%
CCN(CC)c1ccc(NC(=S)NC(=O)c2cccs2)cc1	5µM*	3%	3.2µM*
Cc1nn2c(NCC(C)C)c3c(nc2c1-c1ccccc1)CCC3	6%	-4%	?
C=CCn1c(C)cc(C(=O)COC(=O)COc2ccccc2C#N)c1C	1%	nt	0%
CC(C)[C@@H]1CC[C@@H](C)c2c(-c3ccccc3)n[nH]c21	?	nt	16µM*
O=c1c2c([nH]c3ccccc13)CCCCC2	18µM*	nt	?
OC[C@@H](O)C(O)[C@H](O)[C@@H](O)CO (stereo partly specified)	-9%	nt	9%
Cc1cc(=O)oc2c(CN3CC(C)OC(C)C3)c(O)c(Cl)cc12 (stereo unspecified)	-16%[10 µM]	-4%	-2%
CCN(Cc1ccccc1)C(=O)COC(=O)c1cc(Cl)nc(Cl)c1	-12%	4%	-23%
Cc1occc1C(=O)Nc1cc(C(C)(C)C)on1	5%	11µM*	-24%
CCOC(=O)C1(Cc2ccccc2C)CCCN(C(=O)c2cc(C3CC3)[nH]n2)C1 (stereo unspecified)	-2%	nt	?
CC(=O)Nc1sc2c(c1C#N)CCCC2	?	11%	12%
c1ccc(N2CCN(CCCOc3ccc4c(c3)OCO4)CC2)cc1	-8%	-1%	6%
SMILES	Gal4-VP16 FLuc	KinaseGlo FLuc	RORg inh
Cc1cccnc1NC(=O)c1ccc(Cl)c(S(=O)(=O)N2CCCCCC2)c1	?	nt	4µM*
Cc1ccc(S(=O)(=O)OCCc2ccccc2)cc1	-14%	0%	2%
Cc1cc(=O)[nH]c2ccc(S(=O)(=O)NC3CCCCC3)cc12	-3%	nt	-28%
Cc1ccc(S(=O)(=O)c2nnn3c2nc(N2CCC(C(N)=O)CC2)c2ccccc23)cc1	0%	nt	0%
COc1ccccc1C(=O)NC(=Nc1nc2ccccc2o1)NC(=O)c1ccccc1OC	?	2%	0.79µM*
CC1CCC/C(=N\NC(=S)NCc2ccccc2)C1 (stereo unspecified)	?	-2%	11µM*
CCCCNC(=S)N(C)/N=C/c1c(C)[nH]c2ccccc12	?	-8%	13µM*
O=C(c1cccs1)N1CCN(c2ccc(F)cc2)CC1	4%	-5%	1%
COc1ccc(NC(=O)c2cc(-c3ccncc3)nc3ccc(Br)cc23)cc1OC	20µM*	nt	?
NNc1nc(-c2ccccc2)cc(-c2ccccc2)n1	-9%	-1%	4.5µM*
CN(C)CCCN(C(=O)COc1ccc(Cl)cc1)c1nc2cc3c(cc2s1)OCO3	?	nt	11µM*
CC(Sc1nnc(CNC(=O)c2ccco2)n1C)C(=O)Nc1nccs1 (stereo unspecified)	2%	nt	23%
FC(F)(F)c1cccc(NC(=S)N2CCCCCC2)c1	-10%	-1%	-2%
C#CCSc1nc(=O)c2cccnc2n1-c1ccc(C)cc1	0%	nt	-9%
CCC1=C(OC(=O)N(CC)CC)N2C(=O)OC(=NCC3CC3)[C@]2(Cc2ccccc2)[C@H]2C1=CC[C@H]1C(=O)N(CC)C(=O)[C@H]12	3%	-3%	37%
C/C(=N\NC(=O)COc1ccccc1)c1ccc(O)cc1	-21%	-1%	-1%
Cc1ccc(C(=O)N/C(=C\c2cccs2)C(=O)NCc2ccncc2)cc1	0%	1%	2%
O=C(NC(=S)Nn1cnnc1)c1ccccc1Br	-4%	nt	-32%
N=C(N)S/C=C\C(=O)O	32µM*	3%	32µM*
O=C(/C=C/c1ccccc1)N1CCN(c2c(Cl)cccc2[N+](=O)[O-])CC1	-6%	1%	?
CCOc1ccc(CNC(=O)CN2C(=O)CSc3ccc(S(=O)(=O)N4CCOCC4)cc32)cc1OC	1%	nt	-7%
CC(=O)c1cccc(NC(=O)c2ccc3c(c2)CCCC3)c1	2.8µM*	nt	1.4µM*
CC(=O)Nc1ccc2nc(NC(=O)c3cccs3)sc2c1	-26%	nt	-40%
Cc1cc(C)cc(NC(=S)N2CCN(S(C)(=O)=O)CC2)c1	7%	nt	3%
CC(NC(=O)C(C)N1CCN(Cc2ccccc2)CC1)c1ccc(F)cc1 (stereo unspecified)	0%	nt	5%
SMILES	Gal4-VP16 FLuc	KinaseGlo FLuc	RORg inh
Cc1cc(C)c(OCCCCCn2ccnc2)c(C)c1	14µM*	nt	11µM*
O=C(CCN1CCOCC1)c1ccc2c(c1)OCCO2	3.2µM*	0%	?
CCNc1ncc2nc(-c3ccccc3)c(=O)n(-c3ccc(OC)cc3)c2n1	5%	-5%	-4%
CCN1C(=S)N[C@@H](c2ccccc2)C(C(=O)OC)=C1C	?	nt	3.2µM*
CC(C)C(=O)N(c1ccc2oc(=O)sc2c1)S(=O)(=O)c1cccs1	-11%	-5%	-31%
COc1ccc(CC(=O)N/N=C/c2ccc(-c3cccc(C(=O)O)c3)o2)cc1OC	13%	nt	-22%
COc1cc(OC)c(OC)cc1/C=C/C(=O)c1ccc(NS(=O)(=O)c2ccc(C)cc2)cc1	5%	-2%	?
Cc1[nH]n(-c2ccc(S(=O)(=O)O)cc2)c(=O)c1N=Nc1ccccc1	nt	-5%[7.66 µM]	nt
CN(CCCC(=O)O)S(=O)(=O)c1ccc2c(c1)C(=O)c1cc(S(=O)(=O)N(C)CCCC(=O)O)ccc1-2	5%	nt	-10%[1.91 µM]
CCOc1cccc(-c2c(C(=O)N/N=C(\C)c3cccnc3)nnn2-c2nonc2N)c1	-4%	nt	19%
O=C(N/N=C1/C[C@@H](O)[C@@H](O)[C@@H]2[C@H]3C(=O)N(c4ccc(F)cc4F)C(=O)[C@@H]3CC[C@@H]12)OCc1ccccc1	-5%[10 µM]	nt	0%[10 µM]
CC(NC(=O)CSc1ncccn1)c1ccc(Cl)cc1Cl (stereo unspecified)	-2%	1%	14%
